The results in this text go back to article PMC9911399, “Two distinct binding modes provide the RNA-binding protein RbFox with extraordinary sequence specificity”.

B1: CACAAUA (DNA:RNA)
RNA: GGGAGACCGGAAUUCAGAUUGUCCCACAAUAUUAAAUCCCGUCGUAGCCACCA
DNA 1: CAATCTGAATTCCGGTCTCCC
DNA 2: TGGTGGCTACGACGGGATT
B2: CGUAAUC (DNA:RNA)
RNA: B1 RNA with A26G, C27U, A31C
DNA 1: CAATCTGAATTCCGGTCTCCC
DNA 2: TGGTGGCTACGACGGGATT
B3: CGGCAUC (DNA:RNA)
RNA: B1 RNA with A26G, C27G, A28C, A31C
DNA 1: CAATCTGAATTCCGGTCTCCC
DNA 2: TGGTGGCTACGACGGGATT
B4: GGAGAUC (DNA:RNA)
RNA: B1 RNA with C25G, A26G, C27A, A28G, A31C
DNA 1: CAATCTGAATTCCGGTCTCCC
DNA 2: TGGTGGCTACGACGGGATT
B5: GGGAAUC (DNA:RNA)
RNA: B1 RNA with C25G, A26G, C27G, A31C
DNA 1: CAATCTGAATTCCGGTCTCCC
DNA 2: TGGTGGCTACGACGGGATT
B6: CGGUAUC (DNA:RNA)
RNA: B1 RNA with A26G, C27G, A28U, A31C
DNA 1: CAATCTGAATTCCGGTCTCCC
DNA 2: TGGTGGCTACGACGGGATT
B7: GGGCAUC (DNA:RNA)
RNA: B1 RNA with C25G, A26G, C27G, A28C, A31C
DNA 1: CAATCTGAATTCCGGTCTCCC
DNA 2: TGGTGGCTACGACGGGATT
B8: GGUAUCU (DNA:RNA)
RNA: B1 RNA with C25G, A26G, C27U, A29U, U30C, A31U
DNA 1: CAATCTGAATTCCGGTCTCCC
DNA 2: TGGTGGCTACGACGGGATT
B9: GUUAAUC (DNA:RNA)
RNA: B1 RNA with C25G, A26U, C27U, A31C
DNA 1: CAATCTGAATTCCGGTCTCCC
DNA 2: TGGTGGCTACGACGGGATT
B10: CGGAAUC (DNA:RNA)
RNA: B1 RNA with A26G, C27G, A31C
DNA 1: CAATCTGAATTCCGGTCTCCC
DNA 2: TGGTGGCTACGACGGGATT
B11: CGUCAUC (DNA:RNA)
RNA: B1 RNA with A26G, C27U, A28C, A31C
DNA 1: CAATCTGAATTCCGGTCTCCC
DNA 2: TGGTGGCTACGACGGGATT
B12: GGCAUCU (DNA:RNA)
RNA: B1 RNA with C25G, A26G, A29U, U30C, A31U
DNA 1: CAATCTGAATTCCGGTCTCCC
DNA 2: TGGTGGCTACGACGGGATT
B13: GGGUAUC (DNA:RNA)
RNA: B1 RNA with C25G, A26G, C27G, A28U, A31C
DNA 1: CAATCTGAATTCCGGTCTCCC
DNA 2: TGGTGGCTACGACGGGATT
B14: UUGGUAC (DNA:RNA)
RNA: GGGAGACCGGAAUUCAGAUUGUCCUUGGUACUUAAAUCCCGUCGUAGCCACCA
DNA 1: CAATCTGAATTCCGGTCTCCC
DNA 2: TGGTGGCTACGACGGGATT
B15: CGUCAGG (DNA:RNA)
RNA: B1 RNA with A26G, C27U, A28C, U30G, A31G
DNA 1: CAATCTGAATTCCGGTCTCCC
DNA 2: TGGTGGCTACGACGGGATT
B16: ACUGCGG (DNA:RNA)
RNA: B14 RNA with U25A, U26C, G27U, U29C, A30G, C31G
DNA 1: CAATCTGAATTCCGGTCTCCC
DNA 2: TGGTGGCTACGACGGGATT
B17: UAAAUAU (DNA:RNA)
RNA: B14 RNA with U26A, G27A, G28A, C31U
DNA 1: CAATCTGAATTCCGGTCTCCC
DNA 2: TGGTGGCTACGACGGGATT
B18: UCUACGU (DNA:RNA)
RNA: B1 RNA with C25U, A26C, C27U, A29C, U30G, A31U
DNA 1: CAATCTGAATTCCGGTCTCCC
DNA 2: TGGTGGCTACGACGGGATT
B19: AGUUUCU (DNA:RNA)
RNA: B14 RNA with U25A, U26G, G27U, G28U, A30C, C31U
DNA 1: CAATCTGAATTCCGGTCTCCC
DNA 2: TGGTGGCTACGACGGGATT
B20: UAGACCC (DNA:RNA)
RNA: B14 RNA with U26A, G28A, U29C, A30C
DNA 1: CAATCTGAATTCCGGTCTCCC
DNA 2: TGGTGGCTACGACGGGATT
B21: UUGAUUG (DNA:RNA)
RNA: B14 RNA with G28A, A30U, C31G
DNA 1: CAATCTGAATTCCGGTCTCCC
DNA 2: TGGTGGCTACGACGGGATT
B22: UUAAAUC (DNA:RNA)
RNA: B1 RNA with C25U, A26U, C27A, A31C
DNA 1: CAATCTGAATTCCGGTCTCCC
DNA 2: TGGTGGCTACGACGGGATT
B23: UUGAUCC (DNA:RNA)
RNA: B14 RNA with G28A, A30C
DNA 1: CAATCTGAATTCCGGTCTCCC
DNA 2: TGGTGGCTACGACGGGATT
B24: UUGAUUC (DNA:RNA)
RNA: B14 RNA with G28A, A30U
DNA 1: CAATCTGAATTCCGGTCTCCC
DNA 2: TGGTGGCTACGACGGGATT
B25: UUGAAAU (DNA:RNA)
RNA: B14 RNA with G28A, U29A, C31U
DNA 1: CAATCTGAATTCCGGTCTCCC
DNA 2: TGGTGGCTACGACGGGATT
B26: UUGAAUC (DNA:RNA)
RNA: B14 RNA with G28A, U29A, A30U
DNA 1: CAATCTGAATTCCGGTCTCCC
DNA 2: TGGTGGCTACGACGGGATT
B27: UUGAAUG (DNA:RNA)
RNA: B1 RNA with C25U, A26U, C27G, A31G
DNA 1: CAATCTGAATTCCGGTCTCCC
DNA 2: TGGTGGCTACGACGGGATT
B28: UUAAAUG (DNA:RNA)
RNA: B1 RNA with C25U, A26U, C27A, A31G
DNA 1: CAATCTGAATTCCGGTCTCCC
DNA 2: TGGTGGCTACGACGGGATT
B29: UUGUUGA (DNA:RNA)
RNA: B14 RNA with G28U, A30G, C31A
DNA 1: CAATCTGAATTCCGGTCTCCC
DNA 2: TGGTGGCTACGACGGGATT
B30: CCAAUUG (DNA:RNA)
RNA: B1 RNA with A26C, C27A, A29U, A31G
DNA 1: CAATCTGAATTCCGGTCTCCC
DNA 2: TGGTGGCTACGACGGGATT
B31: GUGGUAG (DNA:RNA)
RNA: B14 RNA with U25G, C31G
DNA 1: CAATCTGAATTCCGGTCTCCC
DNA 2: TGGTGGCTACGACGGGATT

Numbering of substitutions follows the chain as printed; changes in the protein carry UniProt numbers. The full ranking holds about 16,000 sequences; the median of “ka relative to ugcaugu” is about 0.096, and the highest 2% start at about 0.35. Only a selection was taken, and the highest values are over-represented in it overall.

The target in this test is T1, RBFOX1 RRM RbFoxmut (Fox-RRM*) (Homo sapiens, UniProt Q9NWB1 109-208, R118D;E147R;N151S;E152T).
T1 sequence: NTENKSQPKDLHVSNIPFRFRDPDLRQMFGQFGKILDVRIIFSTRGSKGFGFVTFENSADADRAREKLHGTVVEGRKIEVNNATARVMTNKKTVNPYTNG
Nature of the test: EMSA; HiTS-Eq, 1 nM pool, 10 min; buffer printed only for the single-RNA assays: 10 mM Tris pH 7.5, 150 mM NaCl, 3.4 mM EDTA, 0.001% NP-40, 30 C. Conditions: tags: His6 N-terminal (pET28a); label: 5' 32P. In outline:
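Purified RbFox RRM, wild type or mutant, was incubated for 10 min in 50 µL with 1 nM of a 5′-radiolabelled RNA pool carrying 7 randomized nucleotides, whose flanks were annealed to DNA oligonucleotides, over a series of increasing protein concentrations. Unbound RNA was resolved on 8% native PAGE, cut out, reverse-transcribed, barcoded by PCR and sequenced on an Illumina HiSeq 2500. Relative association constants were derived from changes in read counts for each RNA species versus the control reaction and normalised to the cognate motif.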
On the technique in general: In EMSA bound probe runs differently from free probe, usually more slowly.
Turning to B1, the binding signal was 0.084 KA relative to UGCAUGU.
Take B2: the binding signal was 0.0673 KA relative to UGCAUGU.
With B3 the figure was 0.261 KA relative to UGCAUGU; with B4, 0.155 KA relative to UGCAUGU; with B5, 0.494 KA relative to UGCAUGU.
In the case of B6 it was 0.245 KA relative to UGCAUGU; in that of B7, 0.396 KA relative to UGCAUGU; in that of B8, 0.206 KA relative to UGCAUGU.
In the case of B9 it was 0.0571 KA relative to UGCAUGU.
As for B10, the binding signal was 0.436 KA relative to UGCAUGU.
With B11 the figure was 0.0997 KA relative to UGCAUGU.
With B12 the figure was 0.27 KA relative to UGCAUGU; with B13, 0.409 KA relative to UGCAUGU.
As for B14, the binding signal was 0.144 KA relative to UGCAUGU.
In the case of B15 it was 0.113 KA relative to UGCAUGU; in that of B16, 0.0963 KA relative to UGCAUGU.
In the case of B17 it was 0.0636 KA relative to UGCAUGU; in that of B18, 0.118 KA relative to UGCAUGU; in that of B19, 0.0838 KA relative to UGCAUGU.
With B20 the figure was 0.0507 KA relative to UGCAUGU; with B21, 0.381 KA relative to UGCAUGU.
With B22, the binding signal is 0.0555 KA relative to UGCAUGU.
With B23, the binding signal is 0.0834 KA relative to UGCAUGU.
In the case of B24 it was 0.196 KA relative to UGCAUGU.
In the case of B25 it was 0.0963 KA relative to UGCAUGU; in that of B26, 0.374 KA relative to UGCAUGU.
In the case of B27 it was 1.17 KA relative to UGCAUGU; in that of B28, 0.0888 KA relative to UGCAUGU.
B29: the binding signal was 0.0998 KA relative to UGCAUGU.
In the case of B30, the binding signal is 0.0976 KA relative to UGCAUGU.
With B31 the figure was 0.181 KA relative to UGCAUGU.
